Compounds with a hit are over-represented: about 3.4% of the library has one in this group of screens.
FBW7 act: human FBW7 E3 ligase activation, primary screen; Q969H0; AlphaScreen FBW7–phospho-cyclin E peptide binding, activator screen; normalized activity (activation), % at 26.1 µM; 650,000 compounds, 0.13% hits; AID 1259310; in the data active = normalized activity above about 1.9%;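 also: purified mutant Fbw7 with reduced substrate affinity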
Target sequence (Q969H0 whole entry, looked up): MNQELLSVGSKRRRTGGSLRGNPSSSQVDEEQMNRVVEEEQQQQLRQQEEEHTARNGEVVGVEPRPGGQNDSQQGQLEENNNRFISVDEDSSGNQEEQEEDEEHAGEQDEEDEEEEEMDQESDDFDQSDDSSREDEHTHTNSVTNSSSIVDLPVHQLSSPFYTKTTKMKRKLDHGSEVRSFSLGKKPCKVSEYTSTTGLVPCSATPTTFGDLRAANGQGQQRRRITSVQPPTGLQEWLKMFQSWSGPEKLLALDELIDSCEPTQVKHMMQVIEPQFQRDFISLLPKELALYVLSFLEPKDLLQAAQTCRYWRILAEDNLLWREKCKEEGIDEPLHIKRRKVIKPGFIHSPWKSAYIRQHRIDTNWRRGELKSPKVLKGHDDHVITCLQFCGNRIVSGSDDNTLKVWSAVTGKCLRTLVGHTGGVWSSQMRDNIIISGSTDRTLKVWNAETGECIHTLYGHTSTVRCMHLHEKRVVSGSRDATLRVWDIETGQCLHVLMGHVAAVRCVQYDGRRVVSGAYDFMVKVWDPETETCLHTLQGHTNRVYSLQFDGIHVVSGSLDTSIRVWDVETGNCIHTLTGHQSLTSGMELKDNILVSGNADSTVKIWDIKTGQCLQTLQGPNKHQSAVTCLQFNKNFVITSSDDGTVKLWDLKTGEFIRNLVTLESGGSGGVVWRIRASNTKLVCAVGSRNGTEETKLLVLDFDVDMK
MITF inh: inhibitors of human MITF; O75030; AlphaScreen MITF homodimerization, bead proximity signal; inhibition, % at 2.6 µM; 650,000 compounds, 0.91% hits; AID 1259374; in the data active = inhibition above about 50%;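 also: 0% = vehicle wells with protein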
GPR151 ag: activates the human receptor GPR151; activation, % at 11.2 µM; PathHunter beta-arrestin GPR151 cells, luminescence; 650,000 compounds, 1% hits; in the data active = activation above about 4.9%;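 also: 0% = median of compound wells and 100% = cells with positive control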
TEAD-YAP block: TEAD-YAP interaction inhibition; HEK-TIYL cells, TEAD-Gal4/YAP UAS-luciferase luminescence; 640,000 compounds, 1.4% hits; inhibition, % at 9.12 µM; AID 1259422; in the data active = inhibition above about 32%;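 also: 0% = median of test compound wells and 100% = reference inhibitor wells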
MITF inh conf: human MITF inhibition, confirmation. inhibition, % at 2.6 µM. AlphaScreen MITF homodimerization, biotin/His-MITF beads. 4,700 compounds, 16% hits. AID 1259372. shares compounds with MITF inh;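 active = inhibition above a cutoff derived from the DMSO control wells, cut at about 28% in these data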;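 also: 0% = MITF dimer wells with DMSO only; inhibitors lower the bead chemiluminescence by keeping MITF from dimerizing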
AlphaScreen DR: counter-screen: compounds optically interfering with AlphaScreen | shares compounds with MITF inh | AlphaScreen optical interference counterscreen, cell-free | IC50, µM | 480 compounds, 6% hits | AID 1259373; call rule not given here
AlphaScreen intf2: counter-screen: compounds optically interfering with AlphaScreen. shares compounds with MITF inh. LysRS AlphaScreen counterscreen, signal interference, triplicate. inhibition, % at 2.6 µM. 4,700 compounds, 7.6% hits. AID 1259376;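 active = inhibition above a cutoff derived from the DMSO control wells, cut at about 30% in these data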
The depositor's hits bear a star; / = no result given.

SMILES | FBW7 act | MITF inh | GPR151 ag | TEAD-YAP block | MITF inh conf | AlphaScreen intf2 | others
COc1cccc(CC(=O)N2CCC3(CC2)OCc2ccccc2O3)c1 | 0 | 18 | 0 | -6 | / | /
CCc1ccc(CN2CCc3nnc(CNC(=O)CCc4cccnc4)n3CC2)cc1 | 0 | -12 | -1 | -3 | / | /
CCOC(=O)N1CCc2c(sc(NCc3cccc(OC)c3)c2C(=O)Nc2cc(Cl)ccc2OC)C1 | 0 | 2 | -1 | -2 | / | /
O=C1N[C@@H](CC2CCCCC2)C(=O)N2CCN(C(=O)Nc3ccccc3)C[C@H]12 | 0 | 77* | -1 | 7 | 70* | -10 | AlphaScreen DR=>6.5
CN1C(C(=O)N2CCc3ccccc3C2)CC(c2ccco2)NS1(=O)=O (configuration not stated) | 0 | 1 | 0 | 7 | / | /
Fc1cc(-c2ccnc(Nc3ccc(-n4ccnn4)cc3)n2)cc(N2CCOCC2)c1 | 0 | -3 | 1 | 20 | / | /
CN(CCc1ccccn1)Cc1ccc(Cl)cc1 | 1 | 83* | 0 | 4 | -2 | 0
O=c1[nH]c2nc(-c3ccccc3)cn2[nH]c1=O | 0 | 22 | 0 | 0 | / | /
CS(=O)(=O)N1CCN(Cc2cccnc2)CC1 | 0 | 67* | 1 | -10 | 0 | 10
CC(C)COc1ccc(C(=O)NCCC(=O)O)cc1 | 0 | 22 | 1 | 8 | / | /
CC(C)N1C(=O)/C(=C2/C(=O)N(CC(N)=O)c3ccccc32)SC1=S | 0 | 3 | -2 | 3 | / | /
Cc1ccc(Cl)cc1NC(=O)N[C@H]1C[C@H]2C(=O)N[C@H](C)C(=O)N2C1 | 0 | 0 | 1 | -3 | / | /
O=C1OC(C2CCCCC2)=N/C1=C\c1cccc(Cl)c1Cl | 0 | 7 | -1 | -6 | / | /
CN1CCN(C(=O)c2ccc(NC(=O)Cn3nc(-c4ccccc4F)ccc3=O)cc2)CC1 | 0 | 16 | -1 | 3 | / | /
S=c1[nH]nc(-c2ccncc2)n1/N=C/C=C/c1ccco1 | 0 | 70* | 1 | 2 | 80* | 16 | AlphaScreen DR=>6.5
C1=CC2CC1CC2CN1CCN(CCCc2ccccc2)CC1 (configuration not stated) | 0 | 70* | -3 | 7 | 8 | 16
CN1CCCN(Cc2cc(F)ccc2F)CC1 | 1 | 70* | -1 | 12 | -3 | 2
CNC(=O)CN1CCN(Cc2nc3ccc(OC)cc3[nH]2)CC1 | 0 | 80* | 0 | 3 | 12 | 12
O=C(CSc1nc2ccccc2c(=O)n1NC(=O)Cc1ccccc1)NCC1CCCO1 (configuration not stated) | 0 | 3 | 0 | -1 | / | /
COc1ccc(CN2CCN(C3CCC(c4ccccc4)CC3)CC2)c(OC)c1 (configuration not stated) | 0 | 58* | -2 | -1 | 16 | 19
CCCS(=O)(=O)N1CCN(Cc2cc(Br)ccc2OC)CC1 | 0 | 54* | -1 | 18 | 8 | 16
COc1ccccc1N=C1SC(C(=O)Nc2ccc(C(=O)O)cc2)CC(=O)N1C (configuration not stated) | 0 | 1 | 0 | 0 | / | /
NC(=O)c1ccc(N=Cc2cc3c(cc2[N+](=O)[O-])OCO3)cc1 | 0 | 58* | -1 | -6 | 76* | 9 | AlphaScreen DR=>6.5
O=[N+]([O-])c1ccccc1S(=O)(=O)N1CCN(Cc2ccccc2Br)CC1 | 0 | 65* | 0 | 6 | 0 | 17
Cc1cc(OCCOCCN2CCNCC2)ccc1Cl | 1 | 68* | -2 | -22 | 74* | 19 | AlphaScreen DR=>6.5
SMILES | FBW7 act | MITF inh | GPR151 ag | TEAD-YAP block | MITF inh conf | AlphaScreen intf2 | others
CSc1ccccc1C(=O)Nc1nc2cc(C)cc(C)c2s1 | 0 | -16 | 0 | -10 | / | /
O=C(c1ccncc1)N1C2C=CC(C2)C1(C(F)(F)F)C(F)(F)F (configuration not stated) | 0 | 68* | 0 | 0 | 59* | -6 | AlphaScreen DR=>6.5
CCCCCCn1c(=N)c(C(=O)OC)cc2c(=O)n3cccc(C)c3nc21 | 0 | 15 | -3 | 2 | / | /
O=C(CSc1nc(NCc2ccc(Cl)cc2)c2ccccc2n1)c1ccc(Cl)c(Cl)c1 | 0 | 7 | -2 | 7 | / | /
Cc1ccc(Cl)cc1NC(=O)c1cnccn1 | 0 | 18 | -1 | 5 | / | /
COc1cccc(C(=O)NC(=S)N2CCN(c3ccc([N+](=O)[O-])cc3)CC2)c1 | 0 | 72* | 0 | 2 | 5 | 33*
CCOC(=O)C1CCCN(CC(=O)c2ccc(F)cc2)C1 (configuration not stated) | 0 | 69* | 2 | -12 | -14 | 8
C=C(C)CN(CC)Cc1ccc([N+](=O)[O-])o1 | 0 | 65* | 1 | -2 | 23 | 16
COc1ccccc1C(=O)Nc1ccc(C2(C#N)CCCC2)cc1 | 0 | 65* | -1 | -43 | 10 | 6
COc1ccc(Br)cc1CN1CCN(S(=O)(=O)Cc2ccccc2)CC1 | 0 | 62* | -1 | 16 | 6 | 26
CCCCCOC(=O)C1=C(C)NC2=C(C(=O)CC(C)(C)C2)C1c1ccccc1I (configuration not stated) | 0 | 61* | 2 | 4 | 0 | 17
COC1(OC)N=C(N)C2(C#N)C(c3ccc(NC(C)=O)cc3)C12C#N (configuration not stated) | 0 | 51* | 0 | -1 | -2 | 7
COc1ccccc1N(CCC#N)C(=O)CCl | 0 | 4 | 0 | 18 | / | /
COc1ccc(Br)cc1CN1CCN(Cc2cccnc2)CC1 | 0 | 59* | 1 | -3 | 16 | 16
CCC(=O)NC(=S)Nc1ccccc1C | 0 | 3 | 0 | 8 | / | /
O=C(CNC1CCCCC1)Nc1ccccc1N1CCCCC1 | 0 | 54* | -1 | 0 | 12 | 14
CC1=C(C(=O)Nc2ccc(Br)cn2)C(c2ccc(Cl)c([N+](=O)[O-])c2)C2=C(CCCC2=O)N1 (configuration not stated) | 0 | 19 | -1 | -2 | / | /
CN(C)CCCNCC(=O)c1c(-c2ccccc2)n(C)c2ccccc12 | 1 | 51* | 0 | -12 | -7 | 8
Cc1ccc2nc(-c3cc(N)ccc3O)oc2c1 | 0 | 5 | -2 | -22 | / | /
COc1cc(/C=C2\N=C(c3ccc(F)cc3)OC2=O)ccc1OCc1ccccc1Cl | 0 | 73* | 1 | -2 | 2 | 16
COc1ccc2nc(NCCNC(=O)c3cc(OC)c(OC)c(OC)c3)c(C#N)cc2c1 | 1 | 15 | -1 | -1 | / | /
CCc1ccc(-n2nc3cc(C)c(N)cc3n2)cc1 | 1 | 8 | -1 | -32 | / | /
Nc1cc(Br)cnc1N | 0 | 78* | 0 | -18 | 80* | 9 | AlphaScreen DR=>8.6
COC(=O)c1ccc(Nc2nccc(-c3ccccc3)n2)cc1 | 0 | 6 | -2 | -22 | / | /
CCOc1cc(-c2nnc(SCC(=O)Nc3ccccc3C(F)(F)F)nc2-c2ccc(OC)c(OCC)c2)ccc1OC | 1 | 3 | 0 | 3 | / | /
CC(=O)c1cccc(-c2nc(C)cc(Nc3ccc(N4CCOCC4)cc3)n2)c1 | 0 | 9 | 0 | -4 | / | /
Cc1nn(CC(=O)NCc2cccc(Cl)c2)c(=O)c2cccn12 | 0 | -2 | 0 | 6 | / | /
